Source: PubChem BioAssay (NCATS)
Inconclusive results are not listed. Activity calls are given as the source filed them. Calls follow the shape of the dose curve; as a rule, active = well fitted curve in the direction sought with a large enough effect; inconclusive = small, poorly fitted or top-dose-only effect, or another doubt; inactive = no such curve, though single readings can be large; an effect the other way counts as inactive or inconclusive.

Experiments:
[1] = Quantitative High-Throughput drug screen in 47 multiple myeloma cell lines against the NCATS MIPE library collection: Karpas417_ECACC cell viability assay (AID 1918961); settings: Karpas417 myeloma viability, CellTiter-Glo ATP luminescence, 48 h; viability (% of DMSO): at 45.8 µM (top of the series)
Procedure, shortened: (§1)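 Luminescent ATP measurement with CellTiter-Glo gives viability, scaled between DMSO-only wells (100%) and media-only wells (0%). Cells, 500 per well, faced library compounds for 48 hours at 37C.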

[2] = Quantitative High-Throughput drug screen in 47 multiple myeloma cell lines against the NCATS MIPE library collection: JIM1_ECACC cell viability assay (AID 1918964)
Procedure, shortened: (§2)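 Steps: seed 500 cells per well; pin-transfer MIPE 4.0 library; incubate 48 h at 37C, 5% CO2, humidified; add CellTiter-Glo, 5 min room temperature; read luminescence.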

[3] = Quantitative High-Throughput drug screen in 47 multiple myeloma cell lines against the NCATS MIPE library collection: INA6_PLB cell viability assay (AID 1918965; also: nearly all actives have a fitted effect of over 55% in size)
Procedure, shortened: as §1

[4] = Quantitative High-Throughput drug screen in 47 multiple myeloma cell lines against the NCATS MIPE library collection: H1112_PLB cell viability assay (AID 1918967; also: nearly all actives have a fitted effect of over 30% in size)
Procedure, shortened: as §2

[5] = Quantitative High-Throughput drug screen in 47 multiple myeloma cell lines against the NCATS MIPE library collection: Karpas25_ECACC cell viability assay (AID 1918968; also: nearly all actives have a fitted effect of over 35% in size)
Procedure, shortened: as §2

[6] = Quantitative High-Throughput drug screen in 47 multiple myeloma cell lines against the NCATS MIPE library collection: JIM3_ECACC cell viability assay (AID 1918963; also: nearly all actives have a fitted effect of over 35% in size)
Procedure, shortened: (§3)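 qHTS of the MIPE 4.0 collection: 500 myeloma cells/well, 48 h drug exposure at 37C in 5% CO2, then CellTiter-Glo for 5 min at room temperature before luminescence reading.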

[7] = Quantitative High-Throughput drug screen in 47 multiple myeloma cell lines against the NCATS MIPE library collection: KMS27_JCRB cell viability assay (AID 1918970); settings: KMS27 myeloma cells, CellTiter-Glo ATP viability, 48 h; viability (% of DMSO): at 45.8 µM (top of the series); also: nearly all actives have a fitted effect of over 30% in size
Procedure, shortened: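 Each line is seeded at 500 cells per well and treated with library compounds for 48 hours under 37 °C, 5% CO2. CellTiter-Glo is then added for 5 min at room temperature before median relative luminescence is recorded.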

[8] = Quantitative High-Throughput drug screen in 47 multiple myeloma cell lines against the NCATS MIPE library collection: KHM11_PLB cell viability assay (AID 1918962); also: nearly all actives have a fitted effect of over 35% in size
Procedure, shortened: as §3

[9] = Quantitative High-Throughput drug screen in 47 multiple myeloma cell lines against the NCATS MIPE library collection: JJN3_DSMZ cell viability assay (AID 1918966; also: nearly all actives have a fitted effect of over 50% in size)
Procedure, shortened: as §2
Potency is read from the fitted curve at half-maximal effect.

Compound | Potency [1] | Potency [2] | Potency [3] | Potency [4] | Potency [5] | Potency [6] | Potency [7] | Potency [8] | Potency [9]
COc1cc(C)c(C=CC(C)=CC=CC(C)=CC(=O)O)c(C)c1C | inactive | inactive | 5.26 µM (active) | inactive | inactive |  |  |  | 
COc1ccc(CCC(=O)c2c(O)cc(O[C@@H]3O[C@H](CO)[C@@H](O)[C@H](O)[C@@H]3O[C@@H]3O[C@@H](C)[C@H](O)[C@@H](O)[C@@H]3O)cc2O)cc1O | inactive |  |  |  | 9.35 µM (active) | 18.7 µM (active) | inactive |  | 
CCC(C=C[C@@H]1OC(=O)C=C[C@H]1C)=C[C@H](C)CC=CC(C)=C[C@@H](C)C(=O)[C@@H](C)[C@H](O)[C@@H](C)CC(C)=CC(=O)O |  | 0.0156 µM (active) | 0.0156 µM (active) | 0.0392 µM (active) | 0.0196 µM (active) | 0.0349 µM (active) | 0.0098 µM (active) | 0.0439 µM (active) | 
CCn1c(=O)c2c(nc(C=Cc3ccc(OC)c(OC)c3)n2C)n(CC)c1=O | inactive |  |  |  | inactive |  | 11.8 µM (active) |  | inactive
CCc1cc(C(C)=NOCc2ccc(C3CCCCC3)c(C(F)(F)F)c2)ccc1CN1CC(C(=O)O)C1 | 0.059 µM (active) |  | inactive | 14.8 µM (active) |  |  |  |  | 
CN[C@@H]1C[C@H]2O[C@@](C)([C@H]1OC)n1c3ccccc3c3c4c(c5c6ccccc6n2c5c31)C(=O)N[C@H]4O |  |  | 0.0418 µM (active) | 0.526 µM (active) | 0.132 µM (active) | 0.148 µM (active) | 0.148 µM (active) | 0.0296 µM (active) | 
c1cncc(CN2CCC(n3ncc4c(N5CCOCC5)nc(-c5ccc6[nH]ccc6c5)nc43)CC2)c1 |  |  | 5.9 µM (active) | 13.2 µM (active) | 2.35 µM (active) | 5.26 µM (active) |  | 1.66 µM (active) | 5.9 µM (active)
O=c1ccn([C@@H]2O[C@H](CO)[C@H](O)[C@@H]2F)c(=O)[nH]1 | inactive |  |  |  | 9.35 µM (active) | inactive |  |  | 
O=C(C=CC=Cc1ccc2c(c1)OCO2)N1CCCCC1 |  |  |  | inactive |  | inactive |  | inactive | inactive
CN(C)CCN1C(=O)c2cccc3cc(N)cc(c23)C1=O |  | 18.7 µM (active) | 3.32 µM (active) | 18.7 µM (active) | 18.7 µM (active) | 14.8 µM (active) |  | 7.43 µM (active) | 20.9 µM (active)
N#CC(=C(O)c1ccc(Cl)cc1Cl)c1nc2cc(Cl)ccc2c(=O)[nH]1 |  |  | inactive |  |  | inactive | inactive | inactive | 
CC(O)(C#Cc1ccc2c(c1)N(c1nc(N)ncc1Cl)CC2)c1nccs1 (configuration not stated) | 4.69 µM (active) |  | 8.33 µM (active) | 1.18 µM (active) | 3.72 µM (active) |  | 20.9 µM (active) |  | 
OCC(O)C(O)C(O)CO (configuration not stated) |  |  | inactive | inactive | inactive | inactive | inactive | inactive | 
CC(=O)O[C@@]12CO[C@H]1C[C@H](O)[C@@]1(C)C(=O)[C@H](O)C3=C(C)[C@@H](OC(=O)C(O)[C@@H](NC(=O)OC(C)(C)C)c4ccccc4)C[C@@](O)([C@@H](OC(=O)c4ccccc4)[C@@H]21)C3(C)C (some centres not stated) |  | inactive |  | inactive | inactive | inactive | inactive | inactive | inactive
CN(C)c1ccc2cc(C(=O)N[C@@H](CCCN=C(N)CCl)C(=O)NCc3ccccc3)ccc2c1 |  | 3.72 µM (active) | 9.35 µM (active) | 20.9 µM (active) | 13.2 µM (active) | 11.8 µM (active) | 1.48 µM (active) | 16.6 µM (active) | 1.05 µM (active)
OC[C@H]1OC(O)C[C@@H](O)[C@H]1O (some centres not stated) | inactive |  |  |  |  | inactive | inactive |  | 
C[C@@H](Cc1cc2c(c(C(N)=O)c1)N(CCCO)CC2)NCCOc1ccccc1OCC(F)(F)F |  | inactive |  |  |  | inactive | inactive | inactive | inactive
